Molecules are shown by their SMILES. Where “and” joins values, the source holds several entries; their conditions need not be identical. Equal values may be shown once. Results filed as inconclusive are left out. Calls of active or inactive are those of the source. The calls were made as follows, unless noted: active = hit-call score of the fitted dose curve at least 0.9, where 1 is the maximum; inactive = score below 0.9.

Usually AC50 stands for the concentration at which the activity in the assay is half-maximal.

Read-out in test [1]: Monokine induced gamma interferon (MIG), CXCL9 (gene 4283)
The experiment in a line: BSK_SAg_MIG: BioMAP Diversity Plus: SAg Assay for Monokine induced gamma interferon (MIG) Biomarker Activity (AID 2283092). To be noted: primary human HUVEC with PBMC; actives raise or lower the signal. The method, boiled down: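 ELISA readout of MIG/CXCL9; primary human umbilical vein endothelial cells co-cultured with peripheral blood mononuclear cells; 24 h post-dose; gain/loss fit vs DMSO baseline.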

Test [2] in a line: BSK_SAg_PBMCCytotoxicity: PBMC Cytotoxicity Assessment in the BioMAP Diversity Plus: SAg Assay (AID 2283093).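 Also: PBMC viability measured as Alamar Blue reduction fluorescence at 546/580 nm; fitted both ways against DMSO so a hit may be loss or gain of signal.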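 As to AC50: PBMC superantigen activated with SEB plus TSST-1 one hour after compound addition.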 The settings on record: primary human HUVEC with PBMC. In outline: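 Compound added to 75,000 PBMC/well for 1 h; SEB and TSST-1 then added at 20 ng/mL final each; 90 h incubation; Alamar Blue 6 h; read 546/580 nm ex/em. Activity fitted bidirectionally relative to DMSO baseline.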

Read-out in test [3]: Interleukin-8 (IL8), CXCL8 (gene 3576)
Briefly: BSK_SAg_IL8: BioMAP Diversity Plus: SAg Assay for Interleukin-8 (IL8) Biomarker Activity (AID 2283094). To be noted: primary human HUVEC with PBMC; actives raise or lower the signal. In outline: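 In this co-culture of human umbilical vein endothelium with peripheral blood mononuclear cells, IL-8 is assayed by ELISA at 24 h. DMSO serves as baseline for bidirectional curve fitting.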

A short description of test [4]: BSK_SAg_Proliferation: Cell Proliferation Assessment in the BioMAP Diversity Plus: SAg Assay (AID 2283095).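 Also: relative cell number as total protein by SRB absorbance in sub-confluent culture.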 To be noted: primary human HUVEC with PBMC. The method, boiled down:
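Readout is SRB-stained protein (560 nm) in a primary human HUVEC and PBMC co-culture; sub-confluent cultures are read at 96 h. Activity is fitted bidirectionally using DMSO as baseline.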

The nature of test [5]: BSK_SAg_SRB: Viability Assessment in the BioMAP Diversity Plus: SAg Assay (AID 2283096).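 Also: cells read one day after compound addition; hits may be either gain or loss of signal compared with DMSO.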 The settings on record: primary human HUVEC with PBMC. In outline: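 Total protein by sulforhodamine B staining, 24 h after dosing, in HUVEC–PBMC co-culture; DMSO-referenced bidirectional fitting.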
Test [6] has as its target human CYP19A1, CYP19A1 (gene 1588) (UniProt P11511). The experiment in a line: NVS_ADME_hCYP19A1: NovaScreen (NVS) CYP450-related Enzyme Activity (ADME) Assay for human CYP19A1 (AID 2283098; active = hit-call score of the fitted dose curve at least 0.9, where 1 is the maximum). The method, boiled down: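 Biochem, cell-free; recombinant enzyme + specific substrate; fluorescence intensity at 0.5 h post-dose; 10 uM duplicate primary, conc. series for actives; acetonitrile = negative control/baseline; positive and negative controls on every plate.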

In test [7] the target is human CYP2A6, CYP2A6 (gene 1548) (UniProt P11509). The experiment in a line: NVS_ADME_hCYP2A6: NovaScreen (NVS) CYP450-related Enzyme Activity (ADME) Assay for human CYP2A6 (AID 2283099; active = hit-call score of the fitted dose curve at least 0.9, where 1 is the maximum). In outline:
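Compounds screened at 10 uM (duplicate) and, if active, titrated to a 20 uM top concentration against insect-cell-expressed CYP2A6. Loss of fluorescent product signal after 0.5 h, relative to acetonitrile baseline, indicates inhibition.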

Another test has as its target Caspase-3 (Homo sapiens) (UniProt P42574). The experiment in a line: NVS_ENZ_hCASP3: NovaScreen (NVS) Enzymatic Assay for human Caspase 3 (CASP3) (AID 2283139; active = hit-call score of the fitted dose curve at least 0.9, where 1 is the maximum). The method, boiled down: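 Recombinant human caspase-3 from E. coli with a fluorogenic substrate, read by fluorescence 1 h after dosing. Primary screen in duplicate at 25 uM. Actives (for example ≥30% inhibition) rerun as concentration-response up to 50 uM.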

The target in test [8] is human CYP2C9, CYP2C9 (gene 1559) (UniProt P11712). Briefly: NVS_ADME_hCYP2C9: NovaScreen (NVS) CYP450-related Enzyme Activity (ADME) Assay for human CYP2C9 (AID 2283108; active = hit-call score of the fitted dose curve at least 0.9, where 1 is the maximum). In outline: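 Fluorescence readout of CYP2C9 activity (SF9-expressed human enzyme) at 0.75 h. The primary screen used 10 uM in duplicate, with concentration-response follow-up for actives; acetonitrile was the negative control.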
human CYP2C9, CYP2C9 (gene 1559), sequence (P11712 whole entry, looked up): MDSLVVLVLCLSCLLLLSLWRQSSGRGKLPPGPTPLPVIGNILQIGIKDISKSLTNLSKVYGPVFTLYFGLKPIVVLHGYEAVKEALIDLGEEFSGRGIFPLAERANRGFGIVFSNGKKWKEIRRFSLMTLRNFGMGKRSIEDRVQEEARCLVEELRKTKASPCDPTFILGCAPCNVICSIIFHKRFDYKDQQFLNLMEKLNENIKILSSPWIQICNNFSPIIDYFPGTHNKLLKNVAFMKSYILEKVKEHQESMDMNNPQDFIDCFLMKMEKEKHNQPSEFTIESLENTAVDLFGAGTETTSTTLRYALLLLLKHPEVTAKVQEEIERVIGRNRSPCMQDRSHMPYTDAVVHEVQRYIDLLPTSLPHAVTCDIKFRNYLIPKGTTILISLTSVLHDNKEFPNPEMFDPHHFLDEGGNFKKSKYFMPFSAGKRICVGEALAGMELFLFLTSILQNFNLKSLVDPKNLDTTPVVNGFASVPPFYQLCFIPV

Test [9] has as its target Cytochrome P450 2C19 (Homo sapiens) (UniProt P33261). Briefly: NVS_ADME_hCYP2C19: NovaScreen (NVS) CYP450-related Enzyme Activity (ADME) Assay for human CYP2C19 (AID 2283113; active = hit-call score of the fitted dose curve at least 0.9, where 1 is the maximum;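 also: potency for inhibition seen as loss of fluorescent signal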). The method, boiled down: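 Compounds first screened in duplicate at 10 uM, then confirmed in concentration series. Insect-cell-expressed human CYP2C19 turned over a fluorogenic substrate, and fluorescence was read after 1 h. Inhibition taken as signal loss relative to acetonitrile.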

Test [10] addresses human CYP2B6, CYP2B6 (gene 1555) (UniProt P20813). The experiment in a line: NVS_ADME_hCYP2B6: NovaScreen (NVS) CYP450-related Enzyme Activity (ADME) Assay for human CYP2B6 (AID 2283101; active = hit-call score of the fitted dose curve at least 0.9, where 1 is the maximum). The method, boiled down:
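Fluorescence-based enzyme activity of recombinant human CYP2B6, measured 1 h post-dose against acetonitrile vehicle baseline. Screened at a single concentration of 10 uM in duplicate before concentration-response follow-up.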

Test [11] concerns the target human CYP1A2, CYP1A2 (gene 1544) (UniProt P05177). Briefly: NVS_ADME_hCYP1A2: NovaScreen (NVS) CYP450-related Enzyme Activity (ADME) Assay for human CYP1A2 (AID 2283102; active = hit-call score of the fitted dose curve at least 0.9, where 1 is the maximum). In outline:
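Enzyme activity of insect-cell-expressed human CYP1A2 measured by fluorescence 0.5 h after compound addition, relative to acetonitrile. Compounds first tested in duplicate at 10 uM, actives followed up in concentration series.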

For test [12], the target named is human CYP2D6, CYP2D6 (gene 1565) (UniProt P10635). Briefly: NVS_ADME_hCYP2D6: NovaScreen (NVS) CYP450-related Enzyme Activity (ADME) Assay for human CYP2D6 (AID 2283107; active = hit-call score of the fitted dose curve at least 0.9, where 1 is the maximum). In outline:
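Fluorescence readout of recombinant CYP2D6 (insect-cell derived) activity after 1 h incubation with test chemical. Acetonitrile served as baseline, loss-of-signal direction. Single-concentration duplicate screening at 10 uM preceded concentration-response retesting.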

In test [13] the target is Cytochrome P450 3A4 (Homo sapiens) (UniProt P08684). Briefly: NVS_ADME_hCYP3A4: NovaScreen (NVS) CYP450-related Enzyme Activity (ADME) Assay for human CYP3A4 (AID 2283110; active = hit-call score of the fitted dose curve at least 0.9, where 1 is the maximum). The method, boiled down: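 Compounds were first screened in duplicate at 10 uM against recombinant CYP3A4 produced in insect cells, then actives were run in concentration series. Enzyme activity was measured by fluorescence after 0.33 hour, with acetonitrile as baseline.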
Cytochrome P450 3A4 (Homo sapiens), sequence (P08684 whole entry, looked up): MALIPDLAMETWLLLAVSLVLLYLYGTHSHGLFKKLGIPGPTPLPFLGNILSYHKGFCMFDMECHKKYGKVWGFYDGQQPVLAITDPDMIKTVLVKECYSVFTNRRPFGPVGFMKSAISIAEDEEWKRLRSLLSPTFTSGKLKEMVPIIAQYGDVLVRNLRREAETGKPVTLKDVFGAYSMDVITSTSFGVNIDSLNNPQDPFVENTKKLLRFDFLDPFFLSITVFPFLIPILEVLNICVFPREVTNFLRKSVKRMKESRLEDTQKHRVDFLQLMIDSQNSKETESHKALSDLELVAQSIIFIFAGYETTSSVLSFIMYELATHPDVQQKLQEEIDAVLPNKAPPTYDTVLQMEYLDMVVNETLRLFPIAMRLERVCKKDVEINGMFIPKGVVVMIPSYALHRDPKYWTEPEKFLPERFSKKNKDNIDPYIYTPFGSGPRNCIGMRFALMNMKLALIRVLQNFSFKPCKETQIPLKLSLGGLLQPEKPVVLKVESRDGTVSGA

The target of test [14] is human Beta-secretase (BACE), BACE1 (gene 23621) (UniProt P56817). Briefly: NVS_ENZ_hBACE: NovaScreen (NVS) Enzymatic Assay for human Beta-secretase (BACE) (AID 2283140; active = hit-call score of the fitted dose curve at least 0.9, where 1 is the maximum;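 also: hits are inhibitors that reduce fluorescent substrate signal versus DMSO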). In outline: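 Recombinant BACE1 (SF9 extract) incubated with compound and fluorescent substrate, 1 h. Plates carried positive and DMSO negative controls. Initial single dose 25 uM, duplicate; confirmation by concentration series.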
human Beta-secretase (BACE), BACE1 (gene 23621), sequence (P56817 whole entry, looked up): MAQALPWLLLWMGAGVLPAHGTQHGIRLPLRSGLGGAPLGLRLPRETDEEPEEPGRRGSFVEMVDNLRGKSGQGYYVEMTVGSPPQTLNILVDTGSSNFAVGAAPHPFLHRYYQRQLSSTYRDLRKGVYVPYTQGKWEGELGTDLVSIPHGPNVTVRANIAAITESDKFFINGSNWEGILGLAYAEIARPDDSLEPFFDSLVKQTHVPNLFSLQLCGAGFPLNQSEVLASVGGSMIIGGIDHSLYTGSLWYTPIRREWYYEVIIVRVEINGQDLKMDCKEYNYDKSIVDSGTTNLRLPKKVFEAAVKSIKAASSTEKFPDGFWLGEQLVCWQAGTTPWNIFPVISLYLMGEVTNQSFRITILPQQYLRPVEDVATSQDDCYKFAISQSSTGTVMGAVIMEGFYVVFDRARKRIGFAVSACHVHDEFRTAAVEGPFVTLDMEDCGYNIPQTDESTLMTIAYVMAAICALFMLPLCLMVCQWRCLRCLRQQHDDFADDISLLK

In test [15] the target is human Caspase 5 (CASP5), CASP5 (gene 838) (UniProt P51878). Briefly: NVS_ENZ_hCASP5: NovaScreen (NVS) Enzymatic Assay for human Caspase 5 (CASP5) (AID 2283137; active = hit-call score of the fitted dose curve at least 0.9, where 1 is the maximum). The method, boiled down:
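Cell-free protease assay with bacterially expressed CASP5 and a fluorescent substrate, measured at 2 h. Values fitted relative to DMSO as baseline, from concentration-response series topping at 50 uM.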

human Caspase 5 (CASP5), CASP5 (gene 838), sequence (P51878 whole entry, looked up): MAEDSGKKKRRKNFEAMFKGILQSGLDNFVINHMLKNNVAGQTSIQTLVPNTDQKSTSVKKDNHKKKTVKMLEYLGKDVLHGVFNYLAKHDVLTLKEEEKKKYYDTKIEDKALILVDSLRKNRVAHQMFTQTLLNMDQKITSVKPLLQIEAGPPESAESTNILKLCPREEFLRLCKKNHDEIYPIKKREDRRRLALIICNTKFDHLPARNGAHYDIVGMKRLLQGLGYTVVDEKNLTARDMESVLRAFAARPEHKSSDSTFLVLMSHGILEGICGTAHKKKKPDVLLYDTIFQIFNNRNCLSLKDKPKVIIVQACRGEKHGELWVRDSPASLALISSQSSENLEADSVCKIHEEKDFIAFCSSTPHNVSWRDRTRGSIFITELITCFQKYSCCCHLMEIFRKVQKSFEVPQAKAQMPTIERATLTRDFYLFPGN
human CYP1A2, CYP1A2 (gene 1544), sequence (P05177 whole entry, looked up): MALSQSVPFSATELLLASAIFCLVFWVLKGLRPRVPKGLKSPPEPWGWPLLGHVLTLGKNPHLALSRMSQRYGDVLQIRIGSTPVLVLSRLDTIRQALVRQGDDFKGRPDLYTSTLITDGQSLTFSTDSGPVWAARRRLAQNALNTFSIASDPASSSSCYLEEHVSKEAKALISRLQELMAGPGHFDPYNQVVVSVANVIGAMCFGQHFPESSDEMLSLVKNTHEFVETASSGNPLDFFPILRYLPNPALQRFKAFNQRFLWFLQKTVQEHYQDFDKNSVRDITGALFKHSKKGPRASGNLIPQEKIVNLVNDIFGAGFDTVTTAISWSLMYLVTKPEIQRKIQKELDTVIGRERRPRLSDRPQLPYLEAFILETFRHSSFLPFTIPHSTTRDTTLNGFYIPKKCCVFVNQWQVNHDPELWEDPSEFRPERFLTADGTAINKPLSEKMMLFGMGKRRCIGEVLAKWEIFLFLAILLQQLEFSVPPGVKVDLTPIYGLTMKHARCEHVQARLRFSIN
Caspase-3 (Homo sapiens), sequence (P42574 whole entry, looked up): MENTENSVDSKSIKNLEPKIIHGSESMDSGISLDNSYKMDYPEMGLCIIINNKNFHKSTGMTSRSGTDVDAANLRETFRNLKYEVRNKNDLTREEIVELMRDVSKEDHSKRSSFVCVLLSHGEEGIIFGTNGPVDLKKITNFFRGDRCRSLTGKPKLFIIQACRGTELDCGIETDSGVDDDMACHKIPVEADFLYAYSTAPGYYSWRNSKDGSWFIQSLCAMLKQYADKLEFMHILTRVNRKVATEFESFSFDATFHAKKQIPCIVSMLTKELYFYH
human CYP2B6, CYP2B6 (gene 1555), sequence (P20813 whole entry, looked up): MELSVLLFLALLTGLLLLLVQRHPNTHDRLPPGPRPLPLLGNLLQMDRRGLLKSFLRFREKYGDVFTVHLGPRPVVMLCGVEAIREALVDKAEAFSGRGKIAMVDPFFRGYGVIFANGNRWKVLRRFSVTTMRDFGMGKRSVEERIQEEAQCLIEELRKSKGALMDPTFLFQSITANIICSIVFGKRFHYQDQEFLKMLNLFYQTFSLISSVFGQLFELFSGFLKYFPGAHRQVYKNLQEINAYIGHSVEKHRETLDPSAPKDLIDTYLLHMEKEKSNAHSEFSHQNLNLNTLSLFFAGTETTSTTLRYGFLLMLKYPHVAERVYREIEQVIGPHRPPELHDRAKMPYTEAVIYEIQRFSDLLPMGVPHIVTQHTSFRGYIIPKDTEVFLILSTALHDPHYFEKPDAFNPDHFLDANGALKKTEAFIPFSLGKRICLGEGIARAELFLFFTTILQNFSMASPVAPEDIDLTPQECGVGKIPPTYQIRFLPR
human CYP2D6, CYP2D6 (gene 1565), sequence (P10635 whole entry, looked up): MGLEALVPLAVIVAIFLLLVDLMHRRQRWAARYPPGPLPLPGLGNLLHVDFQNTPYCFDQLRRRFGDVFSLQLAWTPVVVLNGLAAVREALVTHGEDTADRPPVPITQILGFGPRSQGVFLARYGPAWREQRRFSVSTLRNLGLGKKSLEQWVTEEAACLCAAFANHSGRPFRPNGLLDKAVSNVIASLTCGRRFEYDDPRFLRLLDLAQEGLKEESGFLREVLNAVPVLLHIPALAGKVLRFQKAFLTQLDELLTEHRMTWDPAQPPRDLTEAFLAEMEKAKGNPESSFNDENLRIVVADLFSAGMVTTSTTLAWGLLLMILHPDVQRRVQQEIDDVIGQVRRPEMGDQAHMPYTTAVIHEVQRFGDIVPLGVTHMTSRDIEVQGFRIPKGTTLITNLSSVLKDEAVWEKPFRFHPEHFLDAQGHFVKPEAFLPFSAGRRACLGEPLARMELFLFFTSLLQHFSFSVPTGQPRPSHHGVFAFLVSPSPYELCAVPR
human CYP2A6, CYP2A6 (gene 1548), sequence (P11509 whole entry, looked up): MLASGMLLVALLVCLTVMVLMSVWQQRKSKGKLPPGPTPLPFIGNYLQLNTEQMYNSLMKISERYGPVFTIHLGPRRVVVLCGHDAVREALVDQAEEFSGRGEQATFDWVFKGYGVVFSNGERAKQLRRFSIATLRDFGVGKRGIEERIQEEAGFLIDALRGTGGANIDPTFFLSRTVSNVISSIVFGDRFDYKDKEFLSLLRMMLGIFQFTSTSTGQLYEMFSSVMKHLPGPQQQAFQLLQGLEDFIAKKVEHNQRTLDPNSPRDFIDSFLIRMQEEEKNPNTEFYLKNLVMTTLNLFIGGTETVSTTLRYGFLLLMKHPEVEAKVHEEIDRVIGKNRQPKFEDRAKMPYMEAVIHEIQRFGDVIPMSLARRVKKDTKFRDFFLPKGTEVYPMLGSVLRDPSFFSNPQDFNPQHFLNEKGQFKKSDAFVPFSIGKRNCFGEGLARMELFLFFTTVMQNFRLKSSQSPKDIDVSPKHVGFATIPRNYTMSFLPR
human CYP19A1, CYP19A1 (gene 1588), sequence (P11511 whole entry, looked up): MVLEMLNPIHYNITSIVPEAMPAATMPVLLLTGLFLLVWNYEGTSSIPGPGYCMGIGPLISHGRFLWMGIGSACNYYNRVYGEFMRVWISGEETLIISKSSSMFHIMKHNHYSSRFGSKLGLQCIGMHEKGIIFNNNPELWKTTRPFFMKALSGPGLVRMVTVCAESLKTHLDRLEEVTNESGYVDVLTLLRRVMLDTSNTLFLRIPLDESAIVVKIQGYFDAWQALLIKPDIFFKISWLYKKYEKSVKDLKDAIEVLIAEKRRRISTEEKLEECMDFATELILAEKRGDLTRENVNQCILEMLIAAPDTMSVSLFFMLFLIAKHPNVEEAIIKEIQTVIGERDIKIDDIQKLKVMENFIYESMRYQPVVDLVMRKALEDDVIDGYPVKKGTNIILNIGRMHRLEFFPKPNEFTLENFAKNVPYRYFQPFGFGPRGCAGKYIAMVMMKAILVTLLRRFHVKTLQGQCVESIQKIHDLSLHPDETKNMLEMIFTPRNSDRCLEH

Consider `Cc1cccc(O)c1C`, for which the outcome in [1], in test [2], in test [3], in test [4] and in test [5] was inactive.

On to `CCOc1ccc2[nH]cc(C(=O)NCc3ccccc3)c(=O)c2n1`, for which the result in test [1], in [2], in test [3], in test [4] and in [5] was inactive.

`NC(=O)NN=Cc1ccc([N+](=O)[O-])o1`: the outcome in test [1], in test [2], in test [3], in test [5], in [6] and in test [7] was inactive. Further, the AC50 was 20 µM (active) in test [4] and 20.9 µM (active) with Caspase-3 (Homo sapiens).

Turning to `O=S(=O)(O)CCC(F)(F)C(F)(F)C(F)(F)C(F)(F)C(F)(F)C(F)(F)F`, the result in test [1], in [2], in test [3], in test [4] and in [5] was inactive.

In the case of `OC(O)(C(F)C(O)(O)C(F)(F)F)C(F)(F)F`, the outcome in [1], in test [2], in test [3] and in test [5] was inactive. Besides, the AC50 in [4] is 30 µM (active).

Regarding `C[C@]12C=CC(=O)C=C1CC[C@H]1[C@@H]3C[C@@H](O)[C@](O)(C(=O)CO)[C@@]3(C)C[C@H](O)[C@@]12F`, the outcome in [1], in test [2], in test [3], in [4] and in test [5] was inactive.

In the case of `CC1(C)C(=O)N(Cl)C(=O)N1Cl`, the result in test [1], in test [2], in [3], in test [4] and in test [5] was inactive.

Consider `C=CN1CCCC1=O`, for which the result in [1], in test [2], in [3], in test [4] and in [5] was inactive.

As to `c1ccc2c(c1)-c1cccc3c1c-2cc1ccccc13`, the result in test [1], in test [2], in test [3], in test [4] and in test [5] was inactive.

Turning to `O=C(O)c1cccc(C[C@@H]2COc3ccc(OCc4nc5cc(F)ccc5s4)cc3[C@@H]2O)c1`, the result in test [1], in [2], in test [3], in [4] and in [5] was inactive.

Regarding `CCc1cccc(CC)c1N`, the result in test [1], in test [2], in test [3], in test [4] and in test [5] was inactive.

Turning to `OCC(CO)(CO)CO`, the result in test [1], in [2], in test [3], in test [4] and in test [5] was inactive.

`Cn1c(=O)c2[nH]cnc2n(C)c1=O`: the result in [1], in test [2], in test [3], in [4] and in test [5] was inactive.

`CCCc1ccccc1`: the result in test [1], in test [2], in [3], in test [4] and in test [5] was inactive.

`c1ccc2cc3ccccc3cc2c1`: the outcome in test [1], in test [2], in test [3], in test [4] and in test [5] was inactive.

On to `FC(F)C(F)(F)COCC1CO1` (centres undefined), for which the outcome in [1], in [2], in test [3], in test [4] and in [5] was inactive.

As for `CCCOc1ccc(S(=O)(=O)N2CCN(CC)CC2)cc1-c1nc2c(CC)n(Cc3ccccn3)nc2c(=O)[nH]1`, the outcome in test [1], in test [2], in test [3], in [4] and in [5] was inactive. Besides, the AC50 in [8] was 2.98 µM (active); in test [9], 1.45 µM (active).

Regarding `O=C(O)c1ccc2c(c1)nc(C(=O)NC1CCN(C3CC3)CC1)n2Cc1cc(-c2ccc(Cl)s2)on1`, the result in test [1], in test [2], in test [3], in test [4] and in test [5] was inactive.

As for `O=S1(=O)CCCO1`, the result in test [1], in test [2], in [3], in [4] and in test [5] was inactive.

For the compound `CCCCCCCCCC`, the result in test [1], in test [2], in test [3], in [4], in test [5] and in test [11] was inactive. The compound was called inactive in test [12] and in [14]. The AC50 in [10] is 10 µM (active); in [8] it was 15.1 µM (active); in test [13], 6.55 µM (active); in [9], 5.72 µM (active).

Take `CCCCOC(=O)c1ccccc1`: the result in test [1], in test [2], in test [3], in test [4] and in test [5] was inactive.

Regarding `CNC(C)=O`, the outcome in [1], in test [2], in test [3], in [4] and in [5] was inactive.

For the compound `CCCCCCCCCCCCCCO`, the AC50 in [1] is 39.4 µM (active); in [2], 30.3 µM (active); in [3], 31.8 µM (active); in [4], 27.7 µM (active); in test [5] it was 32.4 µM (active).

Consider `NCC(F)(F)C(F)(F)C(F)(F)C(F)(F)F`, for which the result in test [1], in [2], in test [3], in [4] and in test [5] was inactive.

For the compound `Nc1ccn([C@@H]2O[C@H](CO)[C@@H](O)[C@@H]2O)c(=O)n1`, the result in [1] and in [3] was inactive. Further, the values for the AC50 in [2], in [4] and in test [5] were 12 µM (active), 14.1 µM (active) and 20 µM (active), respectively.

`OC[C@H]1O[C@@H]2O[C@H]3[C@H](O)[C@@H](O)[C@@H](O[C@H]4[C@H](O)[C@@H](O)[C@@H](O[C@H]5[C@H](O)[C@@H](O)[C@@H](O[C@H]6[C@H](O)[C@@H](O)[C@@H](O[C@H]7[C@H](O)[C@@H](O)[C@@H](O[C@H]1[C@H](O)[C@H]2O)O[C@@H]7CO)O[C@@H]6CO)O[C@@H]5CO)O[C@@H]4CO)O[C@@H]3CO`: the result in [1], in [2], in test [3], in [4] and in test [5] was inactive.

For the compound `CC(C)CC(C)O` (centres undefined), the result in [1], in [2], in test [3], in test [4] and in [5] was inactive.

As for `OC(CCl)CCl`, the result in test [1], in test [3], in test [4] and in test [5] was inactive.

As for `OCc1c[nH]c2ccccc12`, the outcome in test [1], in [2] and in test [5] was inactive. Also, the concentration at half-maximal activity (AC50) in [3] is 0.0481 µM (active); in [4], 31.1 µM (active); in test [9] it was 0.574 µM (active); in [15], 25 µM (active) and 29.7 µM (active); in [14], 25 µM (active).
